High-throughput results from PubChem.
A selection: hits, their analogues and other compounds. The true share with any hit is near 8.7%.
ALOX12 inh – ALOX12 (human) lipoxygenase inhibition | P18054 | purified 12hLO, xylenol orange hydroperoxide absorbance | Potency, µM (titrated, usually from 108 µM), actives largely listed as inhibitors | 580,000 tested, 1.1% active | AID 1671190
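Purified human 12hLO at 150 nM in 25 mM Hepes, 0.01% Triton X-100, pH 7.0, preincubated 15 min at room temperature with compound. Reaction started with 40 uM arachidonic acid, 30 min at room temperature. Hydroperoxide measured by Fe-xylenol orange, 573/405 nm absorbance ratio.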
Sfp PPTase inh – Sfp phosphopantetheinyl transferase inhibition. Q9F4F7. Biochemical Sfp PPTase activity, qHTS. Potency, µM, most hits filed as inhibitors. 310,000 tested, 3.5% active. AID 1490;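 also: the enzyme is Sfp with the accession as filed and its product quenches rhodamine fluorescence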
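Compounds were incubated with enzyme (final 15 nM) for 15 min at room temperature before substrate addition started the reaction. Fluorescence at 525 nm excitation, 598 nm emission was recorded immediately and after 30 minutes.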
JMJD2A Tudor inh – JMJD2A Tudor domain (human) inhibition; Potency, µM (titrated, usually from 114 µM), actives largely listed as inhibitors; AlphaScreen JMJD2A-Tudor / H3K4me3 peptide binding; AID 504339; 390,000 tested, 4.4% active; O75164; also: nearly all actives have a fitted effect of over 50% in size
BAZ2B inh – inhibitors of human BAZ2B bromodomain; Q9UIF8; AlphaScreen BAZ2B-H3K14Ac peptide displacement; Potency, µM (doses to about 114 µM), hits mostly inhibitors; 360,000 tested, 4.4% active; AID 504333; also: nearly all actives have a fitted effect of over 60% in size
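Complex of BAZ2B and biotin-H3K14Ac (50 nM apiece) forms over 30 min at RT, then faces library compounds up to 110 uM for another 30 min; AlphaScreen beads added, 20 min dark incubation, luminescence read.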
G9a block – inhibitors of human histone lysine methyltransferase G9a; Q96KQ7; G9a H3K9 monomethylation, AlphaScreen, 2 h; Potency, µM (highest dose often 102 µM), hits mostly inhibitors; 350,000 tested, 8.8% active; AID 504332; also: nearly all actives have a fitted effect of over 75% in size
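Compounds were preincubated with 20 nM G9a for 15 min, after which biotinylated H3K9 peptide (500 nM) and SAM (20 uM) started a 2 h room-temperature reaction. Monomethylated product was quantified by antibody-based AlphaScreen chemiluminescence.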
HP1b chromo inh – inhibitors of HP1-beta chromodomain binding to methylated histone tails; AlphaScreen HP1-beta / biotin-H3K9me3 peptide binding; Potency, µM (series often up to 114 µM), actives largely listed as inhibitors; P83916; 390,000 tested, 0.56% active; AID 540317; also: nearly all actives have a fitted effect of over 70% in size
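AlphaScreen: HP1-beta (50 nM) preformed 30 min with biotin-H3(1-18)K9me3 peptide (50 nM) in PBS pH 7.4, 0.01% Tween-20. Compound added for 30 min at RT, then streptavidin donor/nickel chelate acceptor beads (10 ug/mL) for 30 min.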
Hits are given with their value; n = inactive; u = inconclusive; x = not tested or not shown; [ ] = another dose, or the depositor's remark. Calls follow the shape of the dose curve; as a rule, active = well fitted curve in the direction sought with a large enough effect; inconclusive = small, poorly fitted or top-dose-only effect, or another doubt; inactive = no such curve, though single readings can be large; an effect the other way counts as inactive or inconclusive.

SMILES	ALOX12 inh	Sfp PPTase inh	JMJD2A Tudor inh	BAZ2B inh	G9a block	HP1b chromo inh
COc1ccc(N=C2C(=O)Nc3ccc(C)c(Br)c32)cc1	n	n	u	6.3µM	11µM	u
COc1ccc(NC(=O)C2CCCN2C(=O)NCc2ccccc2)cc1 (stereo unspecified)	n	n	14µM	n	n[12.7 µM]	n
CCCCN1/C(=C/c2ccc3ccccc3[n+]2CC)Sc2ccccc21	x	n	32µM	u	32µM	n
Cc1ccc(S(=O)(=O)N(C)C)cc1NC(=O)Nc1ccccc1F	n	n	n	n	50µM	n
CCc1noc(C)c1C(=O)Nc1ccc(C(C)C)cc1	n	x	x	x	x	x
Cc1cccc2sc(N(CCN(C)C)C(=O)c3ccc4ccccc4c3)nc12	n	n	u	u	40µM	n
COc1cccc(NC(=O)CN(C)C(C)C(=O)NC(C)c2ccc(Cl)cc2Cl)c1 (stereo unspecified)	n	x	n	n	28µM	n
Cn1c2c(c(=O)[nH]c1=O)C(c1ccc(O)cc1)C1=C(N2)c2ccccc2C1=O (stereo unspecified)	u	n	50µM	n	35µM	35µM
COc1ccc(/C=N/NS(=O)(=O)c2ccc(C)cc2)cc1OC(=O)c1ccc(C)cc1	n	n	n	n	u	n
Cc1ccc(S(=O)(=O)N2CCOCC2)cc1NC(=O)CSc1ncccn1	n	x	n	n	n	n
Cc1cc2ccccc2n1CC(=O)N1CCN(C=O)CC1	n	x	x	x	x	x
Cc1cc(C)c(S(=O)(=O)Nc2ccc[nH]c2=O)c(C)c1	u	50µM	n	n	8.9µM	n
CS(=O)(=O)c1ccccc1NC(=O)CNc1cc(Cl)ccc1N1CCOCC1	n	x	x	x	x	x
OC(COc1ccccc1)CN1CCN(C(c2ccccc2)c2ccccc2)CC1 (stereo unspecified)	n	n	n	u	n	n
Cc1nc([C@H]2CCN(Cc3ccc(C)o3)C[C@H]2NC(=O)C2CCOCC2)n[nH]1	n	x	x	x	x	x
Cc1ccccc1Nc1ncnc2c1cnn2Cc1ccccc1	n	n	n	n	n[12.7 µM]	n
NS(=O)(=O)c1ccc(NC(=S)NC2CCCCCC2)cc1	u	25µM	n	n	u	n
O=C(O)c1cc(N/N=C/c2ccc(N3CCOCC3)s2)ccc1Cl	u	56µM	45µM	50µM	2.2µM	u
O=C(Nc1nc(-c2ccco2)cs1)c1ccccc1	u	u	u	56.2µM	u	n
S=C(NCCc1c[nH]c2ccccc12)NC1CCCCC1	u	n	35µM	u	n	u
O=C1CN(C(=O)COc2ccc(F)cc2F)c2ccccc2N1	n	x	x	x	x	x
N#Cc1ccc(/C=N/Nc2ccccc2C(F)(F)F)cc1	10µM	x	x	x	x	x
CCc1n[nH]c(=S)n1/N=C/c1ccc2c(c1)OCO2	u	n	4.5µM	n	x	n
COC(=O)CCC(=O)NC(=S)Nc1sc(C)c(C)c1C(N)=O	n	n	n	n	8.91µM	n
CCC(C)c1ccc(NC(=S)NCCn2cc(Cl)cn2)cc1 (stereo unspecified)	35.5µM	n	n	n	x	n
SMILES	ALOX12 inh	Sfp PPTase inh	JMJD2A Tudor inh	BAZ2B inh	G9a block	HP1b chromo inh
Cc1ccc2sc(C)[n+](CCC(C)S(=O)(=O)[O-])c2c1 (stereo unspecified)	u	40µM	n	n	n	n
COC(=O)C1=C(C)N(CCC2=CCCCC2)C(=O)C1	n	n	50.1µM	n	n[12.7 µM]	n
CC(C)c1noc(-c2cn(C3CCN(C(=O)c4ccc(F)cc4Cl)CC3)nn2)n1	n	x	x	x	x	x
CCCCc1cc(=O)oc2c(CN(C)C)c(O)c(Cl)cc12	n	u	16µM	n	n[12.7 µM]	n
O=C(COCc1cc(-c2cccs2)on1)NCCN1CCCCCC1	n	x	x	x	x	x
O=C(COC(=O)c1ccccc1C(=O)c1ccccc1)Nc1cccc([N+](=O)[O-])c1	n	n	u	n	n	n
CN(C)[C@@H]1[C@@H](NC(=O)Cc2noc3ccccc23)[C@H]2CCO[C@H]21	n	x	x	x	x	x
Cc1ccc(O)c(NC(=S)NC(=O)c2ccc(-c3ccc(Cl)cc3)o2)c1	u	x	n[11.4 µM]	x	x	n
Cc1ccc(C)c(/C(O)=C2/C(=O)C(=O)N(CCN3CCOCC3)C2c2ccco2)c1 (stereo unspecified)	u	n	79µM	22µM	u	u
CS(=O)(=O)N1CCCCCNC(=O)[C@@H]2CCCC[C@@H]21	n	x	x	x	x	x
CCC(CO)Oc1cc(NCc2ccncc2)c2ncn(C(C)C)c2c1 (stereo unspecified)	u	x	n	x	x	n
OCCN(Cc1ccccc1)CC1CC=CCC1 (stereo unspecified)	u	n	10µM	79µM	10µM	u
Cc1ccc(-n2c(N)c(-c3nc4ccccc4n3C)sc2=S)cc1	n	n	u	u	3.55µM	u
CCOC(=O)N1CCN(S(=O)(=O)c2ccc(C(=O)Nc3sc4c(c3C(N)=O)CC(C)(C)NC4(C)C)cc2)CC1	n	n	n	n	50µM	n
CC(=O)Nc1sc2c(c1C(c1ccccc1)N1CCOCC1)CCCC2 (stereo unspecified)	n	n	n	n	n	n
O=C(Nc1ccc(C23CC4CC(CC(C4)C2)C3)cc1)c1ccc(Cl)cc1Cl	n	x	x	x	x	x
COc1ccc(C2C(C(C)=O)=C(O)C(=O)N2CCO)c(OC)c1 (stereo unspecified)	u	n	u	u	50µM	n
COc1cccc2cc(C(=O)NC3CCC(C)CC3)c(=O)oc12 (stereo unspecified)	n	x	x	x	x	x
Cc1ccc2cc(CN(Cc3ccco3)S(=O)(=O)c3c(C)ccc4nsnc34)c(=O)[nH]c2c1	n	15.8µM	u	u	u	n
CC1CCCC(C)N1/N=C/c1ccc(Cl)cc1 (stereo unspecified)	n	n	n	n	n[12.7 µM]	n
CC(=NNC(=S)SCc1ccccc1)c1ccccn1	u	x	20µM	x	x	n
Cc1cc(=O)[nH]c2nnc(SCc3ccc(Cl)cc3)n12	n	x	n	u	n	n
C=CCn1c(SCc2nc3ccccc3c(=O)[nH]2)nc2scc(C3CC3)c2c1=O	n	56µM	n	n	n	n
COc1cccc(C(=O)/C(C#N)=C\c2ccc(F)c(Br)c2)c1	17.8µM	x	x	x	x	x
O=C(CCCNC(=O)c1ccc(Cl)cc1)Nc1ncccc1O	n	n	n	u	n	n
COCCN1CCC2(CCC1=O)CCN(C(=O)Nc1c(C)cccc1C)CC2	n	x	x	x	x	x
COc1cc(C(=O)O/N=C(\C)c2ccc(Cl)cc2)cc(OC)c1OC	n	x	x	x	x	x
Cc1ccc(C(=O)Nc2ccc3c(c2)CCC3)s1	n	x	x	x	x	x
Cc1sc(NC(=S)NC(=O)c2ccco2)c(C(N)=O)c1C	n	u	n[11.4 µM]	n	39.8µM	n
CCC(C)Sc1nc2c([nH]c3ccccc32)c(=O)n1C (stereo unspecified)	n	n	n	n	n	n
